Only some compounds are listed: those with a hit (about 1.6% of all), similar ones and a draw of the others.
NSD2 inh – NSD2 (human) methyltransferase inhibition; AID 743445; NSD2 peptide methylation, AlphaScreen, 120 min; 310,000 tested, 0.54% active; O96028; inhibition, % at 12.5 µM; in the data active means inhibition above about 50%
NPR2 activator – GC-B (human) receptor activation; activation, % at 10 µM; HEK293-GC-B cells, CNP EC30, cGMP TR-FRET; 0% at EC30 CNP, 100% saturating CNP; 370,000 tested, 0.11% active; AID 1920062;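 active means activation at 10 µM reaching about 35% in either raw or pattern-adjusted values, limit read from the data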
Rce1 inh – inhibitors of yeast Ras-converting enzyme; Q03530; calls only; 290,000 tested, 0.27% active; yeast membranes, quenched prenylated peptide cleavage fluorescence;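 active means fall in fluorescence gain of 50% or more versus controls, with final raw signal at or below 3038400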
GC-A act – GC-A (human) enzyme activation; activation, % at 10 µM; HEK293 GC-A cells, cGMP TR-FRET, EC30 ANP; 0% at EC30 ANP, 100% saturating ANP; AID 1671463; 370,000 tested, 0.14% active; P16066; in the data active means activation above about 40%
Target sequence (P16066 whole entry, looked up): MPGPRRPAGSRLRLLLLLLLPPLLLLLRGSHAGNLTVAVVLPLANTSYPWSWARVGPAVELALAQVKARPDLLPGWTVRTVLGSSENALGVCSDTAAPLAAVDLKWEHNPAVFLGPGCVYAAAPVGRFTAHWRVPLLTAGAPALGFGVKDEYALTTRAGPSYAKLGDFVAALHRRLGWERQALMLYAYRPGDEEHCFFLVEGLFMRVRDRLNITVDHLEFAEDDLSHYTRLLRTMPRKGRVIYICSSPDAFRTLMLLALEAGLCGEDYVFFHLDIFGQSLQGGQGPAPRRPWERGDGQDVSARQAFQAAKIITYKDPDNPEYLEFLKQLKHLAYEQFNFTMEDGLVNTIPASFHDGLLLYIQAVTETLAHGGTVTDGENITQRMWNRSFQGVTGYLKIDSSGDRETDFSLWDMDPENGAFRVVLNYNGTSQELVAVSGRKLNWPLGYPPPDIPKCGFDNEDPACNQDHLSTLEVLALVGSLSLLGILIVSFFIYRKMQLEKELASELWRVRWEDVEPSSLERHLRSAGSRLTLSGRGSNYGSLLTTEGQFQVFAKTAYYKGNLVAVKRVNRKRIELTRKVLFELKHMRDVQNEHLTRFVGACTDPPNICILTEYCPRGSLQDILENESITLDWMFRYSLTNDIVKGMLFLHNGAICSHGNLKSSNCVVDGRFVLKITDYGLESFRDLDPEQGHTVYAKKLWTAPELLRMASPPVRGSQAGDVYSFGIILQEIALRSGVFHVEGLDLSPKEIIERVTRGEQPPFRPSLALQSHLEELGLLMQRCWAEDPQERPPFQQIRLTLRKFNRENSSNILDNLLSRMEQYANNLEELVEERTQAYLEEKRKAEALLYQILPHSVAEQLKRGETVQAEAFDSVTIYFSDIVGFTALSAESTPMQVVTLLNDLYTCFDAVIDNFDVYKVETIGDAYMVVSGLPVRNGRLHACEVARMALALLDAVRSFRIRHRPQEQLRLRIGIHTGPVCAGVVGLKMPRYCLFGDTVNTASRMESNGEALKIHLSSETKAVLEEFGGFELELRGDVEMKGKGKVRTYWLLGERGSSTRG
Efflux pump inh – inhibitors of Candida antifungal efflux pumps expressed in yeast; inhibition, % at 10 µM; 330,000 tested, 0.44% active; S. cerevisiae Candida pump triplex, Nile Red efflux; AID 485275;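 active means plate passing quality check with inhibition over a set limit, or well fluorescence over plate mean plus 4 SD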;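 further: Nile Red retained in pooled yeast measured as flow cytometry median fluorescence; higher means more Nile Red kept so more efflux inhibition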
V-ATPase pHluor – alters yeast V-ATPase proton transport. S. cerevisiae, pHLuorin cytosolic pH fluorescence. response, % at 10 µM. 350,000 tested, 0.37% active. AID 504577; in the data active means response mostly above about 7.3%, no sharp cut-off; inactive means mostly below about 5.4%; further: actives read high
Cmpd fluor yeast – compound fluorescence in yeast efflux pump counter-screen; S. cerevisiae AD/pABC3, flow cytometry; 1,700 tested, 4% active; AID 588517; shares compounds with Efflux pump inh; fluorescence ratio to DMSO, % at 10 µM;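 active means fluorescence ratio to DMSO above its plate's cutoff, the plate mean ratio plus 5 SD, cut at about 210% in these data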;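 further: unstained yeast with no Nile Red so the signal is compound autofluorescence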
Mdr1 pump inh – Candida Mdr1 efflux pump inhibition; S. cerevisiae AD/CaMDR1, Nile Red efflux, flow cytometry; AID 588518; inhibition, % at 10 µM; 1,700 tested, 1% active; shares compounds with Efflux pump inh; in the data active means inhibition above about 26%;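 further: higher means more Nile Red retained so more efflux inhibition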
Cdr2 pump inh – Candida Cdr2 efflux pump inhibition. shares compounds with Efflux pump inh. S. cerevisiae AD/CaCDR2, Nile Red retention, flow cytometry. Nile Red retention ratio vs DMSO, % at 10 µM. 1,700 tested, 4% active. AID 588520; in the data active means Nile Red retention ratio vs DMSO above about 190%;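 further: higher ratio means more blocking of Cdr2 efflux of the dye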
Cdr1 pump inh – Candida Cdr1 efflux pump inhibition. S. cerevisiae AD/CaCDR1, Nile Red efflux, flow cytometry. inhibition, % at 10 µM. shares compounds with Efflux pump inh. 1,700 tested, 1% active;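 active means inhibition above the screen-wide mean plus twice its standard deviation, cut at about 32% in these data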
Large screens that a line does not name were inactive (follow-up assays come after a bar, where shown).

CCC1(c2ccccc2)NC(=O)N(CC(=O)N(C)Cc2ccccc2)C1=O (stereo not given)	Efflux pump inh 1.1 | Cmpd fluor yeast inactive | Mdr1 pump inh inactive | Cdr2 pump inh inactive | Cdr1 pump inh inactive
C/C(=N\Nc1nc(N)cc(Cl)n1)c1ccc(F)cc1	Efflux pump inh 0.5 | Cmpd fluor yeast inactive | Mdr1 pump inh inactive | Cdr2 pump inh inactive | Cdr1 pump inh inactive
O=C(C1CCCO1)N1CCN(S(=O)(=O)c2ccccc2)CC1 (stereo not given)	Efflux pump inh 5.9 | Cmpd fluor yeast inactive | Mdr1 pump inh inactive | Cdr2 pump inh inactive | Cdr1 pump inh inactive
CN(C(=O)CSc1nnc(-c2ccc(Cl)cc2)n1C)C1CCS(=O)(=O)C1 (stereo not given)	none (no result: Rce1 inh)
Cc1nc(N2CCN(C(=O)C3CCCCC3)CC2)c2c3c(sc2n1)CCCC3	none (no result: NSD2 inh, Rce1 inh, Efflux pump inh, V-ATPase pHluor)
O=C(c1cccs1)c1no[n+]([O-])c1C(=O)c1cccs1	Efflux pump inh 0.9 (no result: NSD2 inh, NPR2 activator, GC-A act) | Cmpd fluor yeast inactive | Mdr1 pump inh inactive | Cdr2 pump inh 287 | Cdr1 pump inh inactive
COC(=O)c1cc(-c2cccs2)c(=O)n2c1CCC2	none (no result: NSD2 inh, Rce1 inh, Efflux pump inh, V-ATPase pHluor)
Cc1c(NC(=O)c2ncn[nH]2)cccc1-c1nc2ccccc2s1	Efflux pump inh 6.2 | Cmpd fluor yeast inactive | Mdr1 pump inh inactive | Cdr2 pump inh inactive | Cdr1 pump inh inactive
Cc1ccc(CC(NC(=O)c2ccccc2)C(=O)NC(C)C(=O)O)cc1 (stereo not given)	Efflux pump inh 1.5 | Cmpd fluor yeast inactive | Mdr1 pump inh inactive | Cdr2 pump inh inactive | Cdr1 pump inh inactive
O=C(NCC(c1cccs1)N1CCOCC1)c1ccc(Cl)c(S(=O)(=O)N2CCOCC2)c1 (stereo not given)	Efflux pump inh 1.1 | Cmpd fluor yeast inactive | Mdr1 pump inh inactive | Cdr2 pump inh inactive | Cdr1 pump inh inactive
Cc1ccc(S(=O)(=O)N2CCC(c3nc4c(nnn4Cc4ccccc4)c(=O)[nH]3)CC2)cc1	none
CCOC(=O)[C@@]12CCC3=C1N(CCC3)C(=O)[C@H](CC(=O)NCCCOC)C2	none (no result: NSD2 inh, Rce1 inh, Efflux pump inh, V-ATPase pHluor)
Cc1cc(C)c(S(=O)(=O)N2CCc3ccccc32)c(C)c1	Efflux pump inh 0.9 | Cmpd fluor yeast inactive | Mdr1 pump inh inactive | Cdr2 pump inh inactive | Cdr1 pump inh inactive
O=C(CSc1nc2c(sc3ccccc32)c(=O)n1CCc1ccccc1)NCc1ccco1	Efflux pump inh 1.5 | Cmpd fluor yeast inactive | Mdr1 pump inh inactive | Cdr2 pump inh inactive | Cdr1 pump inh inactive
O=C(CNC(=O)c1cccc(Br)c1)N/N=C/c1ccc[nH]1	none
Cc1occc1C(=O)NNC(=O)c1ccccc1F	Efflux pump inh 1.1 | Cmpd fluor yeast inactive | Mdr1 pump inh inactive | Cdr2 pump inh inactive | Cdr1 pump inh inactive
COc1ccc(Cn2nnc3c(=O)[nH]c(C4CCN(S(=O)(=O)c5ccc(C)cc5)CC4)nc32)cc1	none | Cmpd fluor yeast inactive | Mdr1 pump inh inactive | Cdr2 pump inh inactive | Cdr1 pump inh inactive
Cc1n[nH]c(C)c1S(=O)(=O)N1CCc2ccccc21	none
Cn1cnc([N+](=O)[O-])c1Oc1cccc2ccccc12	Efflux pump inh 1.1 | Cmpd fluor yeast inactive | Mdr1 pump inh inactive | Cdr2 pump inh inactive | Cdr1 pump inh inactive
CNc1cccc2c1C(=O)c1ccccc1C2=O	none
O=C(C[n+]1ccc(Cc2ccccc2)cc1)Nc1ccc([N+](=O)[O-])cc1Cl	none
COc1ccc(-c2cc(C(=O)NCCN3CCOCC3)c3ccccc3n2)cc1	none | Cmpd fluor yeast inactive | Mdr1 pump inh inactive | Cdr2 pump inh inactive | Cdr1 pump inh inactive
CC(C)n1c(N2CCN(CC(=O)NCc3cccs3)CC2)nc2ccccc21	Efflux pump inh 1.5 | Cmpd fluor yeast inactive | Mdr1 pump inh inactive | Cdr2 pump inh inactive | Cdr1 pump inh inactive

High-throughput results as filed in PubChem.
